Reference: PubChem BioAssay (Tox21)
Inconclusive results are not listed. Entries that show only a call come without a potency. The source made the active and inactive calls. Calls come from the whole dose curve; as a rule, active = well fitted cell-killing curve with a large enough effect in the repeat runs; inconclusive = weak or mixed curves, or effect the other way; inactive = flat fitted curve, though single readings scatter.
Potency is the fitted concentration of half-maximal effect.

Assay: Caspase-3/7 induction in HepG2 cells by small molecules, qHTS cell viability counter screen (AID 1346981); note: nearly all actives have a fitted effect of over 30% in size
Conditions: CellTiter-Fluor fluorescence, 17 h; series mostly up to 92.4 µM
Procedure, shortened: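 CellTiter-Fluor fluorescence measured viability in the same wells used for Caspase-Glo 3/7. HepG2 (wild type) at 2,000 cells/well were pre-incubated 5 hr, dosed, and given reagent at 16 hr, with 1 hr further at 37C.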
In the case of `Cc1ccccc1S`, the Potency is reported as “inactive”. With `CCCCN1CCCC1C(=O)Nc1c(C)cc(C)cc1C` (centres undefined) the Potency was “inactive”. For `CC(CO)CO`, the Potency was “inactive”. In the case of `COc1cc(C(=O)NC2CCN(C)CC2)ccc1Nc1ncc2c(n1)N(C1CCCC1)CC(F)(F)C(=O)N2C`, the Potency is reported as 15.8 µM (active). For `COc1cc(Nc2c(C#N)cnc3cc(OCCCN4CCN(C)CC4)c(OC)cc23)c(Cl)cc1Cl`, the Potency was 13.3 µM (active). For `CCOC(=O)C1=C(C)NC(C)=C(C(=O)OC)C1c1cccc(Cl)c1Cl` (centres undefined), the Potency was “inactive”. With `C=CC(=O)[O-].C=CC(=O)[O-].[Zn+2]` the Potency was “inactive”. For `c1ccc(C[n+]2cccc3ccccc32)cc1`, the Potency was “inactive”. For `C(=C\c1ccccc1)/c1ccccc1`, the Potency was “inactive”. With `CCC1CO1` (centres undefined) the Potency was “inactive”. With `Brc1cc2ccccc2c2ccccc12` the Potency was “inactive”. With `CC1(C)O[C@@H]2C[C@H]3[C@@H]4C[C@H](F)C5=CC(=O)C=C[C@]5(C)[C@H]4[C@@H](O)C[C@]3(C)[C@]2(C(=O)CO)O1` the Potency was “inactive”. For `CCOC(=O)c1ccc(O)c(O)c1`, the Potency was “inactive”. For `O=[N+]([O-])c1ccc(O/N=C/c2cc(Br)c(O)c(Br)c2)c([N+](=O)[O-])c1`, the Potency was 27.2 µM (active). With `O=[N+]([O-])c1ccc(Nc2ccc(Nc3ccccc3)c(S(=O)(=O)O)c2)c([N+](=O)[O-])c1` the Potency was 61.1 µM (active). In the case of `Cc1[nH]cnc1CN1CCc2c(c3ccccc3n2C)C1=O`, the Potency is reported as “inactive”. With `CN1CCCN=C1COC(=O)C(O)(c1ccccc1)C1CCCCC1` (centres undefined) the Potency was “inactive”. For `O=c1[nH]c2ccc(Cl)cc2o1`, the Potency was “inactive”. In the case of `O=c1cc(-c2ccccc2)oc2cc(O)cc(O)c12`, the Potency is reported as 54.5 µM (active). In the case of `O=C1c2ccccc2C(=O)c2c(O)c(O)cc(O)c21`, the Potency is reported as 54.5 µM (active). For `O=C1CCCCCCCCCCOCCCCO1`, the Potency was “inactive”. With `c1csc(SSc2cccs2)c1` the Potency was “inactive”. For `Cc1cc(C)cc(N)c1`, the Potency was “inactive”. With `CCCCC(CC)COP(=O)(O)O` (centres undefined) the Potency was “inactive”. With `COc1ccccc1N1CCN(CCCCNC(=O)c2ccc(-c3ccc(C(C)=O)cc3)cc2)CC1` the Potency was “inactive”. In the case of `CCC(C)(C)OC`, the Potency is reported as “inactive”. In the case of `FC(F)(F)c1ccccc1Cl`, the Potency is reported as “inactive”. For `CO/N=C(/C(=O)N[C@@H]1C(=O)N2C(C(=O)O)=C(COC(N)=O)CS[C@H]12)c1ccco1`, the Potency was “inactive”. In the case of `CN(C)CCN1C(=O)c2ccccc2N(C)c2ccccc21`, the Potency is reported as “inactive”.
